The source of these data is PubChem BioAssay (NCATS).

Each structure is given as a SMILES string. Inconclusive results are not listed. Active and inactive are the calls of the source. Unless noted, the call rests on the fitted dose curve.

The nature of experiment [1]: qHTS for Inhibitors of the Functional Ribonucleoprotein Complex (vRNP) of Lassa (LASV) Arenavirus: LASV Primary Screen - GLuc reporter signal (AID 1347082; calls by dose curve; tested in HEK293 reporter line; further: nearly all actives have a fitted effect of over 60% in size; further: potency means the concentration at half of the fitted maximal effect; on activity change, negative = inhibition: on the % scale 0 is the no-effect control and ±100 the full control effect). In general terms: qHTS replaces the single test concentration by a dilution series.
Experiment [2] can be described thus: qHTS for Inhibitors of the Functional Ribonucleoprotein Complex (vRNP) of Lassa (LASV) Arenavirus: Viability assay - alamar blue signal for LASV Primary Screen (AID 1347083; calls by dose curve; tested in HEK293 reporter line; further: nearly all actives have a fitted effect of over 80% in size; further: potency means the concentration at half of the fitted maximal effect).
The target in experiment [3] is Nucleoprotein (Lymphocytic choriomeningitis virus (strain Armstrong)) (UniProt P09992). As to the kind of experiment: qHTS for Inhibitors of the Functional Ribonucleoprotein Complex (vRNP) of Lymphocytic Choriomeningitis Arenaviruses (LCMV): LCMV Primary Screen - GLuc reporter signal (AID 1347086). Further: nearly all actives have a fitted effect of over 70% in size. Further: potency means the concentration at half of the fitted maximal effect. On activity change, negative = inhibition: on the % scale 0 is the no-effect control and ±100 the full control effect.
Chain of Nucleoprotein (Lymphocytic choriomeningitis virus (strain Armstrong)) (P09992 whole entry, looked up): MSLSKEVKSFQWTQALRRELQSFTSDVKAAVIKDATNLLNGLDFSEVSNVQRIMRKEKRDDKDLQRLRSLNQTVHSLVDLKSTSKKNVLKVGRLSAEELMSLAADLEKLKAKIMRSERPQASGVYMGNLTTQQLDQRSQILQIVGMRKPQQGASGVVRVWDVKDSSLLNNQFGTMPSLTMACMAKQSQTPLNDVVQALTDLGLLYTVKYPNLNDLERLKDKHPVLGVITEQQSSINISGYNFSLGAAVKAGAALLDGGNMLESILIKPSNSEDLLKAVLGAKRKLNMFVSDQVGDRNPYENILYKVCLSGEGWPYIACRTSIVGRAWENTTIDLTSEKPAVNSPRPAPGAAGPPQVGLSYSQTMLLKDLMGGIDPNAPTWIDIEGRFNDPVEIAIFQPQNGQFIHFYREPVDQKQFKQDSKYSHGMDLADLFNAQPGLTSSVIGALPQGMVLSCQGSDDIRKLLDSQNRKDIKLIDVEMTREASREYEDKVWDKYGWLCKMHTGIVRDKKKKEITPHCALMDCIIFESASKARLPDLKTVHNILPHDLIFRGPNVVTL
Experiment [4] can be described thus: Primary qHTS to identify inhibitors of SARS-CoV-2 cell entry (AID 1645846). Further: nearly all actives have a fitted effect of over 45% in size. Further: potency means the concentration at half of the fitted maximal effect. Conditions: activity change, negative = inhibition: at 57.1 µM (top of the series) unless noted. In outline:
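Using luciferase-reporting pseudoviruses carrying Wuhan-Hu-1 spike, the screen tracks entry into stably ACE2-expressing cells over 48 hr. Activity is expressed relative to spike particles versus particles lacking any fusion protein.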

Experiment [5] has as its target Alpha-galactosidase (Coffea arabica) (UniProt Q42656). Put plainly: Counterscreen for Glucocerebrosidase Inhibitors: qHTS Assay for Coffee Bean alpha-Galactosidase at pH 4.5 (AID 957; active means well fitted curve in the direction sought with a large enough effect; an effect the other way counts as inactive or inconclusive;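 further: plate controls were enzyme alone for no effect and no enzyme for full effect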). In short, it runs like this: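 Coffee bean alpha-galactosidase 2 nM, substrate 4-MU-alpha-Gal 80 uM, pH 4.5 citrate/Tween-20, 20 min RT. Cpd titration 0.7 nM–77 uM. Stop pH 10, fluorescence 365/440 nm; Hill-equation AC50.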
(A counterscreen serves to expose hits that act by an unwanted route or on another target.)

For experiment [6] the target is unchanged. Put plainly: Counterscreen for Glucocerebrosidase Inhibitors: qHTS Assay for Coffee Bean alpha-Galactosidase at pH 5.9 (AID 998; active means well fitted curve in the direction sought with a large enough effect; an effect the other way counts as inactive or inconclusive;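 further: plate controls were uninhibited enzyme for no effect and no-enzyme basal signal for full effect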). In short, it runs like this: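 Green coffee bean enzyme (2 nM) with 4-methylumbelliferyl alpha-D-galactopyranoside (80 uM) in 50 mM citric acid, 0.005% Tween-20, pH 5.9, 20 min at room temperature; compounds 0.7 nM–77 uM. Stopped at pH 10, fluorescence Ex365/Em440; Hill-fit AC50.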

Experiment [7] in a line: Validation screen for inhibitors of Lassa infection (AID 463096). Further: on the % scale 0 is the no-effect control and ±100 the full control effect.
Experiment [8] can be described thus: Inducers of the Endoplasmic Reticulum Stress Response (ERSR) in human glioma: Validation (AID 504836; active means well fitted curve in the direction sought with a large enough effect; an effect the other way counts as inactive or inconclusive; further: 0% is about no effect). In outline: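 Stably transfected U87-MG glioma cells carrying a GRP78-based luciferase sensor; 16 h compound incubation. Luminescence end-point read 10 min after Bright-Glo addition at room temperature.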
A short description of experiment [9]: Cytotoxicity counterscreen for inhibitors of SARS-CoV-2 cell entry (AID 1645845). Further: nearly all actives have a fitted effect of over 50% in size. Further: potency means the concentration at half of the fitted maximal effect. In outline: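 HEK293-ACE2 cells (Expi293F stably expressing human ACE2) seeded overnight, then compound for 1 h plus 48 h at 37C. Viability as ATP content by luminescence; normalized to wells with cells and media-only wells.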
A short description of experiment [10]: qHTS profiling of the MIPE4 collection as inhibitors of Plasmodium falciparum (3D7) proliferation (AID 743344; call rule not given here;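 further: scaled between DMSO vehicle wells and 0.29 µM artemisinin as full inhibition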). Conditions: P. falciparum 3D7 in erythrocytes, SYBR Green DNA fluorescence, 72 h; at 28.5 µM (top of the series) unless noted. In short, it runs like this:
(§1)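 Erythrocytes infected with P. falciparum (0.3% parasitemia, 2.5% hematocrit) incubated with compounds 72 h at 37 C, 5% CO2. Lysis with saponin/Triton buffer containing SYBR Green I, overnight at room temperature in the dark; DNA fluorescence (485/535 nm) normalised to 0.29 uM artemisinin and DMSO.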

A short description of experiment [11]: qHTS profiling of the MIPE4 collection as inhibitors of Plasmodium falciparum (DD2) proliferation (AID 743345; call rule not given here). The settings on record: P. falciparum Dd2 in erythrocytes, SYBR Green DNA, 72 h; at 28.5 µM (top of the series) unless noted. In short, it runs like this: as §1
Experiment [12] can be described thus: qHTS profiling of the MIPE4 collection as inhibitors of Plasmodium falciparum (DD2) proliferation (Rep 2) (AID 743346; call rule not given here). Conditions: P. falciparum Dd2 in erythrocytes, SYBR Green DNA, 72 h; at 28.5 µM (top of the series) unless noted. In outline: as §1
Experiment [13] in a line: qHTS profiling of the MIPE4 collection as inhibitors of Plasmodium falciparum (HB3) proliferation (AID 743347; call rule not given here;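 further: plate controls were DMSO vehicle wells for no effect and artemisinin wells for full effect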). The settings on record: P. falciparum HB3 in erythrocytes, SYBR Green DNA, 72 h; at 28.5 µM (top of the series) unless noted. In short, it runs like this: as §1

Chain of Alpha-galactosidase (Coffea arabica) (Q42656 whole entry, looked up): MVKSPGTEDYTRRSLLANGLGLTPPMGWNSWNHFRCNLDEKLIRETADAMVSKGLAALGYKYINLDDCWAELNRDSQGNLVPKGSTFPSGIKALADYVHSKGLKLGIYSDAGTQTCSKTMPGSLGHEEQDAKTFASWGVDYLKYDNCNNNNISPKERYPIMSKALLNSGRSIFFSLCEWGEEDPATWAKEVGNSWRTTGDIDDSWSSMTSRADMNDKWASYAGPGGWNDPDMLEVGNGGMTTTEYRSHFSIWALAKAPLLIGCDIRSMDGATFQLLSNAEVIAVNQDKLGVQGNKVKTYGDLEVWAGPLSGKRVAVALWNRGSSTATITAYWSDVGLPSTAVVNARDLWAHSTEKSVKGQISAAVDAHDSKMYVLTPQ

In the case of `CN1N=C(N)c2cn([C@@H]3O[C@H](COP(=O)(O)O)[C@@H](O)[C@@H]3O)c3ncnc1c23`, the Potency result in experiment [1] and in [3] was “inactive” in each case. In addition, in experiment [2], the Potency is 34.3 µM (active). Also, the activity change, negative = inhibition in [4] is -94.7%.
With `C=CCn1c(=O)c2c(nc(-c3ccc(S(=O)(=O)O)cc3)n2C)n(C)c1=O`, the molecule was called inactive in experiment [5], in [6] and in [8]. In addition, the Potency entry in [7], in [1], in experiment [2] and in experiment [3] was “inactive” each time.
Regarding `CN(C(Cc1ccc(OS(=O)(=O)c2cccc3cnccc23)cc1)C(=O)N1CCN(c2ccccc2)CC1)S(=O)(=O)c1cccc2cnccc12` (stereo not given), the Potency in [1] was 13.7 µM (active); in experiment [2] it was 21.7 µM (active). In addition, the Potency entry in [9] was “inactive”.
In experiment [10], `CC(C)C(C)C=CC(C)C1CCC2C3=CC=C4CC(O)CCC4(C)C3CCC21C` (stereo not given) displayed a parasite growth, % of DMSO control of 96.2%. In addition, the Potency in experiment [1] was 27.3 µM (active); in experiment [2], 38.5 µM (active); in [3], 7.69 µM (active). For the same molecule, the Potency result in experiment [9] and in experiment [4] was “inactive” each time.
Consider `CCc1ccc(OCc2ccccc2C(=O)Nc2ccc3nc(C)cc(N)c3c2)cc1`, for which the Potency in experiment [1] was 12.2 µM (active); in experiment [2], 21.7 µM (active); in experiment [9] it was 15.8 µM (active); in experiment [4], 10 µM (active).
Turning to `COc1cc(F)c(F)c(Nc2ccc(I)cc2F)c1NS(=O)(=O)C1(C[C@H](O)CO)CC1`, the Potency result in [1], in experiment [2] and in [3] was “inactive” each time. In addition, the Potency in [4] was 25.1 µM (active).
Take `COc1cc(Nc2ncc(F)c(Nc3ccc4c(n3)N(COP(=O)(O)O)C(=O)C(C)(C)O4)n2)cc(OC)c1OC`: the Potency result in experiment [1], in [9] and in experiment [4] was “inactive” throughout. Besides, the Potency in experiment [2] is 2.43 µM (active).
Regarding `O=c1[nH]c(=O)n([C@H]2C[C@@H](O)[C@@H](CO)O2)cc1C=CBr`, the outcome in experiment [8] was inactive. For the same molecule, the parasite growth, % of DMSO control in experiment [10] came to 139%. Besides, in experiment [11], the parasite growth remaining, % of DMSO control (lower = more inhibition) was found to be 118%. Also, in [12], the parasite growth, % of control (lower = inhibition) was 157%. For the same molecule, in experiment [13], the growth, % of control was 652%. The Potency entry in [1], in experiment [2] and in experiment [3] was “inactive” in each case.
